# A selection: hits, their analogues and other compounds. The true share with any hit is near 4.9%.
# Beta apoptosis – blocks beta cell apoptosis. INS-1E cytokine-induced death, ATP luminescence, 48 h; percent of positive-control rescue, neutral wells zero. protection from apoptosis, % (no concentration beside the values). 300,000 compounds, 0.8% hits. AID 435005;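 active = Every replicate reaches about 75%, or at least half do and their mean reaches it too, limit read from the data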;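 note: 0% = cytokine-treated negative control wells and 100% = positive control rescue; higher means more ATP so stronger rescue from cytokine killing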
# PP1 inh – counter-screen for PP5 inhibitors: inhibitors of human PP1-alpha | inhibition, % at 6.7 µM | 320,000 compounds, 0.9% hits | P62136 | purified PP1alpha, OMFP fluorescence;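 active = inhibition above the mean inhibition of all tested compounds plus 3 SD, computed separately for each screening campaign, cut at about 15% in these data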
# CSC inhib – cancer stem cell inhibition. cancer stem cell-like cells viability, luminescence. inhibition, % at 7.5 µM. 300,000 compounds, 1.1% hits; in the data active = inhibition above about 75%; tested in HMLE shEcad cells
# Calb FLC – C. albicans growth modulation with fluconazole; C. albicans CaCi-2 (fluconazole-resistant clinical isolate) + fluconazole, Alamar Blue growth, 48 h; 300,000 compounds, 0.57% hits; growth inhibition, % (test concentration not listed); AID 1979;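 active = growth inhibition above about 58% in most replicates, limit read from the data, passing the limit was not always enough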;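 note: all wells also contain fluconazole at 8 µg/ml as a sub-toxic cotreatment; 0% = median of DMSO wells and 100% = median of geldanamycin control wells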
# PP5 inh – PP5 (human) phosphatase inhibition; purified PP5c, OMFP substrate fluorescence; inhibition, % at 6.7 µM; 320,000 compounds, 0.18% hits; AID 1987;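 active = inhibition above the campaign's mean inhibition across all tested compounds plus 3 SD, cut at about 9.5% in these data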;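 note: 0% = DMSO only and 100% = 100 µM cantharidin control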
# Mdm2-MdmX inh – inhibitors of human Mdm2/MdmX interaction; O15151+Q00987; SaOS-2 split-luciferase Mdm2/MdmX complementation, luminescence; inhibition, % at 8 µM; 330,000 compounds, 3% hits; AID 485346;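 active = inhibition of at least 50% at 8 µM in the primary screen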
# Target sequence (O15151 whole entry, looked up): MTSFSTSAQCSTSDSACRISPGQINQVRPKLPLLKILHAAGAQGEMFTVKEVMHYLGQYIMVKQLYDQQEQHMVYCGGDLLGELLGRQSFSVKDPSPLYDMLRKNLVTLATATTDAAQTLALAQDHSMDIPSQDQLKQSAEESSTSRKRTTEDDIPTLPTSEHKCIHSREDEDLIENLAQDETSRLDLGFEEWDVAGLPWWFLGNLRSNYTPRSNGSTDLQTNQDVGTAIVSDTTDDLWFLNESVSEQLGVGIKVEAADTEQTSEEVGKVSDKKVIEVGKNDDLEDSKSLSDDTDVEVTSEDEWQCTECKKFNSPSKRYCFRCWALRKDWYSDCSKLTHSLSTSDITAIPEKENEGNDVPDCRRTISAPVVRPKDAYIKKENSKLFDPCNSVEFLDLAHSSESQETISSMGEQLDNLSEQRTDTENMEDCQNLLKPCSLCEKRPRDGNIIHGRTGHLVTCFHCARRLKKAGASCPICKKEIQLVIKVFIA
# Target sequence (Q00987 whole entry, looked up): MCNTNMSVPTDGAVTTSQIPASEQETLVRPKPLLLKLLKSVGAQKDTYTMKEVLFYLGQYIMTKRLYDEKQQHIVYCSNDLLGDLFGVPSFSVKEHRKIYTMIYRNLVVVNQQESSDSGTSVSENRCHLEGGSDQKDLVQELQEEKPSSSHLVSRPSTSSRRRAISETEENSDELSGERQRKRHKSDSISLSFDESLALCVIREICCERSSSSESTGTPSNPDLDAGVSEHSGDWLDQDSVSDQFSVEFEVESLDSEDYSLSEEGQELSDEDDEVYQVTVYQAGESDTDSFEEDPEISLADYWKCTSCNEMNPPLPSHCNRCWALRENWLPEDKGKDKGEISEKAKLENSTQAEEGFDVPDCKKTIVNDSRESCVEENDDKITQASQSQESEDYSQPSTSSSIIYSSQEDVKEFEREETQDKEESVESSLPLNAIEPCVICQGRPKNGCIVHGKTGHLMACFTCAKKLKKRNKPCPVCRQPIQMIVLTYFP
# Mdm2 MdmX conf – human Mdm2/MdmX binding inhibition, confirmed. luminescent assay. shares compounds with Mdm2-MdmX inh. inhibition, % at 8 µM. 10,000 compounds, 55% hits; in the data active = inhibition above about 40%
# Full FLuc ctr – full-length luciferase inhibition in Mdm2/MdmX counter-screen | shares compounds with Mdm2-MdmX inh | SaOS-2 full-length luciferase counterscreen, luminescence | inhibition, % at 8 µM | 6,200 compounds, 77% hits;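 active = mean inhibition at 8 µM reaching about 37%, which flags the compound as non-specific, limit read from the data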;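 note: p53-null SaOS-2 cells with luciferase driven by a doxycycline-inducible promoter; compound on cells about two nights before reading with doxycycline added after day one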
# The depositor's hits bear a star; ? = inconclusive; . = no result given.
SMILES,Beta apoptosis,PP1 inh,CSC inhib,Calb FLC,PP5 inh,Mdm2-MdmX inh,Mdm2 MdmX conf,Full FLuc ctr
Cc1nn(Cc2c(F)c(F)c(F)c(F)c2F)c(C)c1NC(=O)c1cccc(COc2ccccc2Cl)c1,12,-8,10,-4,7,-22,.,.
CCN(Cc1ccccc1)C(=O)COC(=O)Cn1cnc2ccccc21,-1,0,-10,18,0,-8,.,.
CCN(CC)CCN(C(=O)c1c(F)cccc1F)c1nc2cc(C)cc(C)c2s1,1,-1,26,3,1,17,.,.
Cc1ccc(NC(=O)CSc2ccc(-c3ccccn3)nn2)cc1F,6,-3,-4,-7,2,53*,46*,47*
Nc1nc(F)nc2c1ncn2[C@@H]1O[C@H](CO)[C@@H](O)[C@H]1O,94*,0,59,.,1,99*,100*,3
CCN(CC)C(=O)c1[nH]cnc1C(=O)Nc1cccc(Cl)c1,-3,-8,-8,.,-1,17,.,.
O=C(Nc1cccc(F)c1)c1c(F)c(F)c(F)c(F)c1F,3,-2,12,2,4,11,.,.
CCOC(=O)c1cnc(-n2nc(C)cc2C)nc1Nc1ccc(N(C)C)cc1,109*,12,20,-2,2,71*,48*,61*
N=c1sccn1CC(=O)NC(c1ccccc1)c1ccccc1,-4,-4,-6,?,-1,17,.,.
Cc1ccc(-n2nc3c(N4CCC(C(=O)N5CCCCCC5)CC4)nnc(C)c3c2C)cc1,6,3,-20,13,0,50,.,.
CN(C(=O)COC(=O)c1c2c(nc3ccccc13)/C(=C/c1cccc([N+](=O)[O-])c1)CCC2)C1CCS(=O)(=O)C1 (stereo not drawn),20,7,8,26,1,22,.,.
COc1ccc(-n2cc(-c3ccccc3)c3c(N4CC(C)OC(C)C4)ncnc32)cc1 (stereo not drawn),9,0,69,6,1,64*,50*,84*
Cc1ccc(C(=O)N/C(=C\c2ccc(-c3ccc(Cl)cc3)o2)C(=O)NCCCN(C)C)cc1,110*,-2,6,?,0,93*,94*,52*
Cc1ccc2nsnc2c1S(=O)(=O)N(Cc1ccco1)Cc1cc2cccc(C)c2[nH]c1=O,.,0,33,8,1,35,.,.
Cc1ccc(C(=O)Nc2sc(C)c(-c3ccccc3)c2C(N)=O)cc1[N+](=O)[O-],9,-5,-12,2,-1,72*,-3,.
COc1ccc(-c2cc(=O)oc3cc(O)ccc23)cc1,-11,-2,9,7,1,63*,46*,40*
Cc1cc(N2CCN(Cc3cn(C)nc3-c3cccc(Cl)c3)CC2)cc(C)n1,3,-6,42,17,0,61*,62*,43*
CCOC(=O)c1c(-c2ccccc2)oc2ccc(O)c(CN3CCN(C)CC3)c12,-8,-1,8,3,-1,51*,45*,59*
COc1ccc(C[C@H]2CN3C(=NC[C@@H]3C(C)C)N2CCNC(=O)c2ccc(C)c(Br)c2)cc1,27,3,16,30,5,64*,32,.
Cn1[nH]c(CSc2ccc(Cl)cc2)cc1=O,-1,7,22,4,-5,-4,.,.
Cc1cc(NC2CCCC2)n2ncc(-c3ccccc3)c2n1,11,1,29,1,1,84*,82*,181*
Cc1ccc(S(=O)(=O)N2CCOCC2)cc1C(=O)Nc1nc(-c2cccnc2)cs1,-9,-3,-4,3,4,8,.,.
Cc1ccc(-n2nc3c(=O)n(CCCC(=O)NCc4ccccc4Cl)nc(C)c3c2C)cc1,2,1,-7,20,1,22,.,.
O=C(NNC(=O)C1CCN(S(=O)(=O)c2c(Cl)cccc2Cl)CC1)c1ccccc1O,19,0,-6,-5,0,56*,54*,54*
Fc1cnc(N/N=C/c2ccc(-c3ccc(Br)cc3)o2)nc1N1CCOCC1,30,4,28,0,4,59*,1,.
SMILES,Beta apoptosis,PP1 inh,CSC inhib,Calb FLC,PP5 inh,Mdm2-MdmX inh,Mdm2 MdmX conf,Full FLuc ctr
Cn1c(CSc2nc3ccccc3n2C)nc2ccccc21,6,-2,.,26,-2,15,.,.
COc1ccc(S(=O)(=O)Nc2cccc(-c3ccc4nncn4n3)c2)cc1F,-2,-1,54,-22,0,50*,66*,61*
Cc1onc(-c2ccccc2)c1C(=O)Nc1sc2c(c1C#N)CCC2,.,2,.,8,4,55*,60*,49*
Cc1ccc(C(=O)OCC(=O)c2cc(C)n(CC3CCCO3)c2C)cc1 (stereo not drawn),-5,-5,-3,-1,-1,10,.,.
Cc1ccc(-c2cc(NC(=O)CCl)n(-c3ccccc3)n2)cc1,-16,0,96*,-3,2,92*,19,.
CCc1ccc(/C(C)=N/NC(=O)c2ccccn2)cc1,1,-6,-2,-11,-1,-23,.,.
COc1ccc(C2=Nn3c(nnc3-c3ccccc3Cl)SC2)cc1OC1CCCC1,?,.,.,.,.,73*,49*,54*
Cc1ccc(OC(C)C(=O)N=Nc2c(O)[nH]c3ccc([N+](=O)[O-])cc23)cc1 (stereo not drawn),-1,-5,46,39,4,9,.,.
CCOC(=O)N1CCC(=NNC(=O)COc2cccc(C)c2)CC1,1,-2,-5,-15,2,27,.,.
Cc1ccc(-n2[nH]c(=O)c(-c3ccccn3)c2C)cc1,5,-2,-13,?,0,79*,81*,54*
O=C1CC(c2ccco2)CC2=C1C1c3ccccc3C(=O)N1c1ccccc1N2 (stereo not drawn),-16,1,28,-3,5,68*,27,.
COc1ccc(N/N=C(\C=N\O)C(=O)c2ccc(OC)cc2)cc1,19,2,-5,-15,2,56*,56*,60*
Cc1ccc(-n2cc(C(=O)c3cc(Cl)ccc3O)cc(C#N)c2=O)cc1,7,11,-14,6,5,-1,.,.
COc1ccc2c(c1)c(C(C)=O)c(C)n2-c1ccccc1,-8,-4,5,5,2,31,.,.
O=C(Nc1ccc(Oc2ccc(Cl)cc2)c(Cl)c1)c1cc(I)cc(I)c1O,-2,-1,100*,.,-2,100*,74*,56*
Cc1ccc(-c2csc3ncnc(NCCN4CCOCC4)c23)cc1,-3,1,0,-14,0,54*,32,.
CCS(=O)(=O)c1ncc(Cl)c(C(=O)Nc2ccc(C)cc2)n1,-31,-8,119*,2,5,87*,78*,57*
S=C(Nc1cc(Cl)cc(Cl)c1)NC1CCN(Cc2ccccc2)CC1,-6,.,75*,-7,.,95*,34,.
